Source: PubChem BioAssay (EPA / NIEHS)
Results filed as inconclusive are left out. A structure can be active in one record and inactive in another. Activity calls are given as the source filed them. How the source made its calls, unless noted: active means hit-call score of the fitted dose curve at least 0.9, where 1 is the maximum; inactive means score below 0.9.

How the values were obtained:
[1] = biological target: Estrogen-related receptor gamma (Homo sapiens) (UniProt P62508); experiment: ATG_ERRg_TRANS: Attagene TRANS-FACTORIAL HepG2 Assay for human Estrogen-Related Receptor gamma (ERRg) (AID 2282977; active means hit-call score of the fitted dose curve at least 0.9, where 1 is the maximum;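 further: hits increase reporter signal over DMSO so potencies reflect activators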); settings: HepG2 Attagene TRANS reporter, ERRg transactivation
Procedure, shortened: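 HepG2 cells transiently transfected with multiplexed GAL4-UAS reporter units driven by chimeric NR-Gal4 proteins; 24 h exposure. Reporter mRNA quantified by RT-PCR, fluorescent labelling, HpaI digestion and capillary electrophoresis; gain of signal vs DMSO.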

[2] = biological target: Bile acid receptor (Homo sapiens) (UniProt Q96RI1); experiment: ATG_FXR_TRANS: Attagene TRANS-FACTORIAL HepG2 Assay for Farnesoid X Receptor (FXR) (AID 2282979; active means hit-call score of the fitted dose curve at least 0.9, where 1 is the maximum;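 further: hits raise reporter mRNA above DMSO so AC50 marks FXR activation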); settings: HepG2 Attagene TRANS FXR-GAL4 reporter transcription
Procedure, shortened: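 After 24 h chemical treatment of transfected HepG2 cells, GAL4-UAS reporter transcripts driven by an exogenous FXR-GAL4 fusion were measured by RT-PCR and capillary electrophoresis. Increases over DMSO were fitted.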

[3] = ATG_M_06_TRANS: Attagene TRANS-FACTORIAL HepG2 Assay for M06 Transcription Factor (Internal Marker) (AID 2282983; active means hit-call score of the fitted dose curve at least 0.9, where 1 is the maximum;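 further: reporter transcript level by RT-PCR then capillary electrophoresis fluorescence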); settings: HepG2 Attagene TRANS M06 internal marker reporter
Procedure, shortened: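 Internal-marker background readout from a multiplexed TRANS reporter system in HepG2; 24 h dosing; mRNA induction quantified by RT-PCR plus capillary electrophoresis fluorescence; DMSO as negative control and baseline.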

[4] = biological target: Nuclear receptor subfamily 4 group A member 2 (Homo sapiens) (UniProt P43354); experiment: ATG_NURR1_TRANS: Attagene TRANS-FACTORIAL HepG2 Assay for human Nuclear Receptor Related Protein 1 (NURR1) (AID 2282985; active means hit-call score of the fitted dose curve at least 0.9, where 1 is the maximum); settings: HepG2 Attagene TRANS reporter, mRNA readout
Procedure, shortened: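 Transient transfection of HepG2, human liver cells, with multiple GAL4-UAS reporter transcription units. Cells dosed 24 h, RNA isolated, reverse-transcribed, PCR-amplified, FAM-labelled, HpaI-digested, sized by capillary electrophoresis. DMSO served as negative control.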

[5] = biological target: Transcriptional activator Myb (Homo sapiens) (UniProt P10242); experiment: ATG_Myb_CIS: Attagene CIS-FACTORIAL HepG2 Assay for human Myeloblastosis (Myb) Proto-Oncogene Transcription Factor (AID 2282986); settings: HepG2 Attagene CIS-FACTORIAL Myb reporter transcription; actives raise or lower the signal
Procedure, shortened: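 Using HepG2 liver cells bearing transiently transfected cis-promoter reporter constructs, the assay measures induction or loss of reporter mRNA after 24 hours of dosing. Detection used fluorescently labeled RT-PCR products separated by capillary electrophoresis.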

[6] = biological target: Nuclear respiratory factor 1 (Homo sapiens) (UniProt Q16656); experiment: ATG_NRF1_CIS: Attagene CIS-FACTORIAL HepG2 Assay for human Nuclear Respiratory Factor 1 (NRF1) Orphan Gene (AID 2282987); settings: HepG2 NRF1 cis-element reporter, Attagene multiplex; actives raise or lower the signal
Procedure, shortened: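 Reporter mRNA induction or loss in HepG2 cells after 24 h dosing; cis-regulated reporter constructs report endogenous transcription-factor activity. Quantified by RT-PCR/capillary electrophoresis fluorescence, DMSO-referenced.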

[7] = ATG_NFI_CIS: Attagene CIS-FACTORIAL HepG2 Assay for human Nuclear Factor I (NFI) (AID 2282989); settings: HepG2 cis-regulatory reporter, NFI response element transcription; actives raise or lower the signal
Procedure, shortened: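 Transfected HepG2 liver cells, exposed 24 h, supplied total RNA for oligo(dT) reverse transcription and reporter-specific PCR. Labelled, HpaI-cut fragments were sized by capillary electrophoresis; DMSO set the baseline for bidirectional fitting.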

[8] = biological target: Myc proto-oncogene protein (Homo sapiens) (UniProt P01106); experiment: ATG_Myc_CIS: Attagene CIS-FACTORIAL HepG2 Assay for human Myelocytomatosis (Myc) Proto-Oncogene Transcription Factor (AID 2282990); settings: HepG2, Attagene cis-reporter transcription factor activity; actives raise or lower the signal
Procedure, shortened: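 Cells of the HepG2 human liver line bear multiple cis-driven reporter transcription units. Reporter mRNA after 24 h exposure is reverse-transcribed, amplified, labelled and resolved by capillary electrophoresis, with gain- or loss-of-signal fitting relative to DMSO.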

[9] = ATG_NF_kB_CIS: Attagene CIS-FACTORIAL HepG2 Assay for human Nuclear Factor Kappa B (NF-kB) (AID 2282991); settings: HepG2 Attagene cis-factorial NF-kB reporter mRNA; actives raise or lower the signal
Procedure, shortened: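 DMSO served as negative control and baseline for bidirectional curve fitting. Transiently transfected HepG2 cells were dosed for 24 h, then reporter transcripts were measured by RT-PCR with capillary electrophoresis detection.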

[10] = ATG_NRF2_ARE_CIS: Attagene CIS-FACTORIAL HepG2 Assay for human Nuclear Factor Erythroid 2 Related Factor 2 (NFR2) response to Antioxidant Response Elements (ARE) (AID 2282992); settings: HepG2 Attagene ARE/NRF2 reporter, transcription factor activity; actives raise or lower the signal;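 on AC50: reporter mRNA level measured by RT-PCR and capillary electrophoresis fluorescence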
Procedure, shortened: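 Cis-factorial assay: transfected HepG2 reporter library, 24 h dosing, mRNA readout via RT-PCR/CE; DMSO-referenced bidirectional analysis.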

[11] = ATG_Oct_MLP_CIS: Attagene CIS-FACTORIAL HepG2 Assay for human Octamer-Binding Transcription Factor (Oct) (AID 2282993); settings: HepG2 Attagene cis-factorial Oct reporter, mRNA; actives raise or lower the signal
Procedure, shortened: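 Using HepG2 cells bearing transfected cis-reporter constructs, mRNA induction was read after 24 h by fluorescent RT-PCR and capillary electrophoresis, with DMSO defining baseline for gain- or loss-of-signal fits.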

[12] = biological target: Cellular tumor antigen p53 (Homo sapiens) (UniProt P04637); experiment: ATG_p53_CIS: Attagene CIS-FACTORIAL HepG2 Assay for human p53 Transcription Factor (AID 2282994); settings: HepG2 p53 cis-element reporter, Attagene mRNA; actives raise or lower the signal
Procedure, shortened: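 Using HepG2 hepatoma cells carrying cis-acting multiplexed reporters, mRNA induction is detected after a 24 h exposure. Gain- and loss-of-signal responses are fitted relative to DMSO-treated cells.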

[13] = BSK_3C_TissueFactor: BioMAP Diversity Plus: 3C Assay for Tissue Factor Biomarker Activity (AID 2282997); settings: BioMAP 3C HUVEC, tissue factor biomarker readout; actives raise or lower the signal
Procedure, shortened: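 Endothelial monolayers (human umbilical vein, primary) are dosed, incubated 24 h, and assayed for Tissue Factor by ELISA; DMSO serves as negative control for bidirectional fitting.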

[14] = BSK_3C_VCAM1: BioMAP Diversity Plus: 3C Assay for Vascular cell adhesion molecule 1 (VCAM1) Biomarker Activity (AID 2282999); settings: BioMAP 3C HUVEC, VCAM1 ELISA, cytokine-stimulated; actives raise or lower the signal
Procedure, shortened: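 Endothelial cells from human umbilical vein are treated with test chemical. At 24 h, VCAM-1 is measured by ELISA, and responses in either direction are fitted relative to DMSO.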

[15] = ATG_M_32_TRANS: Attagene TRANS-FACTORIAL HepG2 Assay for M32 Transcription Factor (Internal Marker) (AID 2282984; active means hit-call score of the fitted dose curve at least 0.9, where 1 is the maximum;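 further: transcript level of a background control reporter unit measured by RT-PCR and capillary electrophoresis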); settings: HepG2 Attagene TRANS M32 internal marker reporter
Procedure, shortened: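 Measures reporter mRNA induction in human HepG2 liver cells after 24 h chemical treatment. Transcripts from transiently transfected GAL4-UAS reporter units are amplified, fluorescently labelled and sized by capillary electrophoresis; gain of signal relative to DMSO.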

[16] = biological target: Glucocorticoid receptor (Homo sapiens) (UniProt P04150); experiment: ATG_GR_TRANS: Attagene TRANS-FACTORIAL HepG2 Assay for human Glucocorticoid Receptor (GR) (AID 2282978; active means hit-call score of the fitted dose curve at least 0.9, where 1 is the maximum;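 further: activators score as hits since higher reporter transcript over DMSO is fitted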); settings: HepG2 Attagene TRANS GR reporter, mRNA transcription
Procedure, shortened: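 Transiently transfected HepG2 cells express chimeric NR-GAL4 proteins acting on GAL4-UAS reporter units. Compounds are applied for 24 h. mRNA induction over DMSO is measured by capillary electrophoresis.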

[17] = biological target: Oxysterols receptor LXR-alpha (Homo sapiens) (UniProt Q13133); experiment: ATG_LXRa_TRANS: Attagene TRANS-FACTORIAL HepG2 Assay for human Liver X Receptor alpha (LXRa) (AID 2282980; active means hit-call score of the fitted dose curve at least 0.9, where 1 is the maximum); settings: HepG2 Attagene TRANS reporter, LXRa transactivation
Procedure, shortened: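 In this multiplexed TRANS system, compounds act on HepG2 cells carrying GAL4-UAS reporter units and a receptor-GAL4 fusion for 24 h. Induced reporter RNA is amplified, fluorescently labelled and sized by capillary electrophoresis, with DMSO as baseline.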

[18] = biological target: Oxysterols receptor LXR-beta (Homo sapiens) (UniProt P55055); experiment: ATG_LXRb_TRANS: Attagene TRANS-FACTORIAL HepG2 Assay for human Liver X Receptor beta (LXRb) (AID 2282981; active means hit-call score of the fitted dose curve at least 0.9, where 1 is the maximum); settings: HepG2 Attagene TRANS GAL4-LXRb reporter, mRNA
Procedure, shortened: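 Transient transfection HepG2 (multiplexed RTUs, GAL4-UAS); NR-Gal4 chimera; 24 h exposure; RNA → RT-PCR → 6-FAM primer extension → HpaI → CE; increase vs DMSO.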

[19] = BSK_3C_uPAR: BioMAP Diversity Plus: 3C Assay for Urokinase-type plasminogen activator receptor (uPAR) Biomarker Activity (AID 2282998); settings: BioMAP 3C HUVEC, uPAR biomarker ELISA; actives raise or lower the signal
Procedure, shortened: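 In this endothelial cell-based assay, human umbilical vein primary cells were treated with chemicals and harvested at 24 h. uPAR was quantified using ELISA, with gains or losses fitted relative to DMSO controls.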

[20] = biological target: Hepatocyte nuclear factor 4-alpha (Homo sapiens) (UniProt P41235); experiment: ATG_HNF4a_TRANS: Attagene TRANS-FACTORIAL HepG2 Assay for human Hepatocyte Nuclear Factor 4 alpha (HNF4a) (AID 2282982; active means hit-call score of the fitted dose curve at least 0.9, where 1 is the maximum); settings: HepG2 HNF4a transactivation reporter, mRNA readout
Procedure, shortened: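 Readout is fluorescent reporter-transcript fragments resolved by capillary electrophoresis after RT-PCR from HepG2 cells dosed for 24 h. Cells carried transfected GAL4-UAS reporter constructs measuring exogenous NR-GAL4 chimera activity; DMSO served as baseline.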

Measured: AC50

Sequence of Cellular tumor antigen p53 (Homo sapiens) (P04637 whole entry, looked up): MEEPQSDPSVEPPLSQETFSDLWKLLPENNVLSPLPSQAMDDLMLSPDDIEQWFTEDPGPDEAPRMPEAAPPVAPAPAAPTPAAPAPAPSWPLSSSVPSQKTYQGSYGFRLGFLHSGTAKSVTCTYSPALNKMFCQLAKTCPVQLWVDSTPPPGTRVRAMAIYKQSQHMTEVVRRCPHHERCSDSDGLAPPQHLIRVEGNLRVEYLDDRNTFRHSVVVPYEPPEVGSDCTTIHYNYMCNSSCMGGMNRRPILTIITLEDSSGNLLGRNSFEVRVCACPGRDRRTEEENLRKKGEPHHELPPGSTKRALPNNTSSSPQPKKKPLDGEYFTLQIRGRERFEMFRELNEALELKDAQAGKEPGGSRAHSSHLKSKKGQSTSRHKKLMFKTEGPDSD
Sequence of Glucocorticoid receptor (Homo sapiens) (P04150 whole entry, looked up, the tested form may be a part): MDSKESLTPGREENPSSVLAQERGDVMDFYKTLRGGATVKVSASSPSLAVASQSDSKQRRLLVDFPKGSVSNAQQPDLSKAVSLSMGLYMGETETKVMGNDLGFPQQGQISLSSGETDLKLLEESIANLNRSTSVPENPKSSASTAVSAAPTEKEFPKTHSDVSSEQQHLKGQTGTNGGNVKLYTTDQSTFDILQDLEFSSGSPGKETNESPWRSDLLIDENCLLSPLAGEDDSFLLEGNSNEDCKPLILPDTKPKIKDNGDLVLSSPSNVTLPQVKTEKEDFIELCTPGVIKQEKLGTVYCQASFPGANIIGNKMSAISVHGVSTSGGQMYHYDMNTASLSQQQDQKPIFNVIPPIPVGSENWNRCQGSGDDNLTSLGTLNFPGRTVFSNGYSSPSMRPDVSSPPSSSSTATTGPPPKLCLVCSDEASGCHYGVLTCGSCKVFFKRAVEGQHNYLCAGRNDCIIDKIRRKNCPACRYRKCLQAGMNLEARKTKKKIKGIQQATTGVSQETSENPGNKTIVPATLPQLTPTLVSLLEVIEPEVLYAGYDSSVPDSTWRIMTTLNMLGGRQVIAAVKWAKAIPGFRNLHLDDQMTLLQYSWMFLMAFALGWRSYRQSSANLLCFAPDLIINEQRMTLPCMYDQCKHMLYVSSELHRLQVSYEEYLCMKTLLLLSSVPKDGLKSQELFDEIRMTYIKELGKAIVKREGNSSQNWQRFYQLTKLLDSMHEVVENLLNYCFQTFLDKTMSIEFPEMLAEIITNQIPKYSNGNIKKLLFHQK
Sequence of Nuclear respiratory factor 1 (Homo sapiens) (Q16656 whole entry, looked up): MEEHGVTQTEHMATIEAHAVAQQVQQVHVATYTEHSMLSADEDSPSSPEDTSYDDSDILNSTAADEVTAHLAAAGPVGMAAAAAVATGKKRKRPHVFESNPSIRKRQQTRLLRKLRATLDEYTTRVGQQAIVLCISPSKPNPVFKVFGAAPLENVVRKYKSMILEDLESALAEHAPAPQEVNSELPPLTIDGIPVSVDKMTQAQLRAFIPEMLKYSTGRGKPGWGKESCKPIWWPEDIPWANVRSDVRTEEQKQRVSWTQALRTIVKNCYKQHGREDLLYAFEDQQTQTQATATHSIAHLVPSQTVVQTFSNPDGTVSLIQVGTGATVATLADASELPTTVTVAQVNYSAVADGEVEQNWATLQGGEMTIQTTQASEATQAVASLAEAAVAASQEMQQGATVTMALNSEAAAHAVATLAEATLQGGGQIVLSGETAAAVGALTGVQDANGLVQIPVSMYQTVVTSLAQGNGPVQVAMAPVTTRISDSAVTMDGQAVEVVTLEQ
Sequence of Estrogen-related receptor gamma (Homo sapiens) (P62508 whole entry, looked up, the tested form may be a part): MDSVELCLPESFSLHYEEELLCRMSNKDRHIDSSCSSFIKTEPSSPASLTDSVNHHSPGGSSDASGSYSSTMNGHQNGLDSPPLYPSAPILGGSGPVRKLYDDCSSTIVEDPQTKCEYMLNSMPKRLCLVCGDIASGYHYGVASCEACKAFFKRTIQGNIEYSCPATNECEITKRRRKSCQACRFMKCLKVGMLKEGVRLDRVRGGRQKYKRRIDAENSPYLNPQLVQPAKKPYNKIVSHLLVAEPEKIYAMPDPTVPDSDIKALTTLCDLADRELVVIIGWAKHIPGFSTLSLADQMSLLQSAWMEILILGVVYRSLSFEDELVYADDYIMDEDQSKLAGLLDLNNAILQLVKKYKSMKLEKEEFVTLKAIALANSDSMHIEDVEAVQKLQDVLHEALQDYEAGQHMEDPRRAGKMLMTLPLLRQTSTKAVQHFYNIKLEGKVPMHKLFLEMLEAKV
Sequence of Nuclear receptor subfamily 4 group A member 2 (Homo sapiens) (P43354 whole entry, looked up, the tested form may be a part): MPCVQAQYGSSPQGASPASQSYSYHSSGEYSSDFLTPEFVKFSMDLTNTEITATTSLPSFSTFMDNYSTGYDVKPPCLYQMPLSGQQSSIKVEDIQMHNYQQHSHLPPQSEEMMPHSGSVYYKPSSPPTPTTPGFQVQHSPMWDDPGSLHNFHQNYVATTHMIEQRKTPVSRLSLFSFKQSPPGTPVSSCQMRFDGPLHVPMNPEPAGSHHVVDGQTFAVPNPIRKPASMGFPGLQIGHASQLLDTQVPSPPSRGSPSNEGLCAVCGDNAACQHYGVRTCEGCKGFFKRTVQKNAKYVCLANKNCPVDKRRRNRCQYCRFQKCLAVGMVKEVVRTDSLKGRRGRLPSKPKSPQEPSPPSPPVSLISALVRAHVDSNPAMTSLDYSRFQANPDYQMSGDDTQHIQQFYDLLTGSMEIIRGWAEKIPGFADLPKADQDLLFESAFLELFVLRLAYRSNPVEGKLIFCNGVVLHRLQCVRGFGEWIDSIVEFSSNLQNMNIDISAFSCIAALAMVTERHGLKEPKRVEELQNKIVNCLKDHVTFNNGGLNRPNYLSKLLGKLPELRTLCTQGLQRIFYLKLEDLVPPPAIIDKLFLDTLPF
Sequence of Hepatocyte nuclear factor 4-alpha (Homo sapiens) (P41235 whole entry, looked up, the tested form may be a part): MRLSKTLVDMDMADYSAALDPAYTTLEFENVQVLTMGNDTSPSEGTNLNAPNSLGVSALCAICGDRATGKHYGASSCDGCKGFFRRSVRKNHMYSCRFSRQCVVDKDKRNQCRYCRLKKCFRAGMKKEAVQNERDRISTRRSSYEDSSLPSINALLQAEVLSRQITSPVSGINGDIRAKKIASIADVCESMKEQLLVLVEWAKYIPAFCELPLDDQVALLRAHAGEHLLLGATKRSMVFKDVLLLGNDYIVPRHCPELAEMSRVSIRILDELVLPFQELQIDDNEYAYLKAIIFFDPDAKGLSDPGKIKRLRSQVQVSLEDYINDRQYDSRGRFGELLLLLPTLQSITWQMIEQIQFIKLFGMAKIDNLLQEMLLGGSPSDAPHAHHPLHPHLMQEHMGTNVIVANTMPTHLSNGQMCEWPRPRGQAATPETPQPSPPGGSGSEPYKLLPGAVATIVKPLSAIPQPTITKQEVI
Sequence of Oxysterols receptor LXR-alpha (Homo sapiens) (Q13133 whole entry, looked up, the tested form may be a part): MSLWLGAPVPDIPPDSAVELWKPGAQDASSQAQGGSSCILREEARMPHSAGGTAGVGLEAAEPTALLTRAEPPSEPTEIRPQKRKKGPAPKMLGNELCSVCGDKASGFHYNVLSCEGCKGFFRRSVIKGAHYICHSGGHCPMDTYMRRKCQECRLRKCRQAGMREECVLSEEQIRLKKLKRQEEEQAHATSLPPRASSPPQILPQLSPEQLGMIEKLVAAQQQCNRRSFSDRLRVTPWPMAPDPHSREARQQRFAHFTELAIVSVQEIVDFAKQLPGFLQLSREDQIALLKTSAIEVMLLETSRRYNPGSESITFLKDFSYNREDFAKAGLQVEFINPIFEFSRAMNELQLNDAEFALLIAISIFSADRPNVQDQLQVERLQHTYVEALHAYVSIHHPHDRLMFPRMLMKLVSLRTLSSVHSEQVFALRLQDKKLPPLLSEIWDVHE
Sequence of Transcriptional activator Myb (Homo sapiens) (P10242 whole entry, looked up): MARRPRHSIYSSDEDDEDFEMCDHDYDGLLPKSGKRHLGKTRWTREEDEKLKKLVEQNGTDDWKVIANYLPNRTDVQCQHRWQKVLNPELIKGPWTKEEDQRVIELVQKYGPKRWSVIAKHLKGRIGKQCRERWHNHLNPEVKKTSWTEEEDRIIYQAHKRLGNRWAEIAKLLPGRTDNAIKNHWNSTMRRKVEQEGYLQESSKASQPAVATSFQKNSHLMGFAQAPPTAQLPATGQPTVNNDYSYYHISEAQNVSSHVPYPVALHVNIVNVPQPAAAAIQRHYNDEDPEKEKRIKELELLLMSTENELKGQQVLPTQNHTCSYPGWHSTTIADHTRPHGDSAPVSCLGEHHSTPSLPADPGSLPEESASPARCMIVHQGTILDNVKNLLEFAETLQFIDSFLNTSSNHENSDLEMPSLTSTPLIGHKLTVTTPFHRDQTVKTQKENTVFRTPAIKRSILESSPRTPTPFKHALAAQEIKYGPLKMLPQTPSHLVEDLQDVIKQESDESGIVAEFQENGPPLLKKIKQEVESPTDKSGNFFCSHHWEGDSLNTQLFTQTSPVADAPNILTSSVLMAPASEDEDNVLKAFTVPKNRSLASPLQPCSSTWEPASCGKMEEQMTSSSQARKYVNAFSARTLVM
Sequence of Bile acid receptor (Homo sapiens) (Q96RI1 whole entry, looked up, the tested form may be a part): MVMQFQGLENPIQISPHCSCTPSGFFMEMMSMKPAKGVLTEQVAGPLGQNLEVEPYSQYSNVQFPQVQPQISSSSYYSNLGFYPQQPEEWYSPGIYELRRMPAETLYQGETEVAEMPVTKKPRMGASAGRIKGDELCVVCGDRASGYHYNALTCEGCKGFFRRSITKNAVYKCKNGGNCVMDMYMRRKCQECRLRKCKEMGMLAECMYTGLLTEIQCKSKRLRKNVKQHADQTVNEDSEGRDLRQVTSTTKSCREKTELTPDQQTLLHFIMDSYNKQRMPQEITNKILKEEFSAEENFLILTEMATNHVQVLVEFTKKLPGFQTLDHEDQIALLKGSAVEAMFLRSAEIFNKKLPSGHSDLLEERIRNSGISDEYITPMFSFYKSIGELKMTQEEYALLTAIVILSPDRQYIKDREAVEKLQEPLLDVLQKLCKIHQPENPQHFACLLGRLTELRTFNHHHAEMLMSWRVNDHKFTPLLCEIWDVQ

CCC(C)(C)c1ccc(O)cc1
active: [5] 46.1 µM | [10] 33.4 µM
not listed: [15] | [16] | [17] | [18] | [19] | [20]
inactive: all other assays above

CC(C)(C)c1ccccc1OP(=O)(Oc1ccccc1)Oc1ccccc1
active: [4] 57.4 µM | [10] 19.8 µM | [13] 20 µM | [14] 28.6 µM
not listed: [3] | [16] | [17] | [18] | [19] | [20]
inactive: all other assays above

CC(C)(C)OOC(C)(C)C
not listed: [1] | [15] | [20]
inactive: all other assays above

Cc1ccc(N)cc1N
not listed: [10] | [15] | [17] | [18] | [20]
inactive: all other assays above

Cc1ccc(C(=O)Cl)cc1
not listed: [2] | [4] | [10] | [13] | [14] | [18] | [19]
inactive: all other assays above

CC(C)CBr
not listed: [4] | [13] | [14] | [16] | [18] | [19] | [20]
inactive: all other assays above

COC(=O)C(F)(F)C(F)(F)OC(F)(C(F)(F)F)C(F)(F)OC(F)=C(F)F (configuration not stated)
inactive: [1] | [16] | [2] | [17] | [18] | [20] | [3] | [15] | [4] | [5] | [6] | [7] | [8] | [9] | [11] | [12] | [13] | [19] | [14]
active: [12] 12.7 µM

O=C(O)C(F)(F)OC(F)(F)C(F)(F)OC(F)(F)F
not listed: [4]
inactive: all other assays above

CC(C)Nc1ccc(Nc2ccccc2)cc1
active: [13] 8.11 µM | [19] 13.2 µM | [14] 8.53 µM
not listed: [3] | [9] | [10] | [15] | [18]
inactive: all other assays above

CCOP(=S)(Oc1ccc([N+](=O)[O-])cc1)c1ccccc1 (configuration not stated)
active: [10] 7.75 µM
not listed: [2] | [12] | [15] | [16] | [17] | [18] | [20]
inactive: all other assays above

O=S(=O)(c1ccc(O)cc1)c1ccc(O)cc1
not listed: [1] | [4] | [13] | [14] | [19]
inactive: all other assays above

COCCOCCO
not listed: [2] | [4] | [10] | [12] | [15] | [16] | [17] | [18]
inactive: all other assays above

c1ccc2c(c1)Nc1ccccc1S2
active: [10] 20.6 µM
not listed: [2] | [4] | [9] | [16] | [19]
inactive: all other assays above

CCOP(=S)(OCC)SCn1nnc2ccccc2c1=O
active: [2] 26.5 µM | [4] 100 µM | [6] 58.6 µM | [10] 1.6 µM | [13] 10.7 µM
not listed: [3] | [16] | [17] | [18]
inactive: all other assays above

ClC(Cl)c1ccccc1
not listed: [2] | [3] | [4] | [10] | [12] | [16] | [19] | [20]
inactive: all other assays above

CC(=O)CCc1ccc2c(c1)OCO2
not listed: [13] | [14] | [16] | [17] | [19] | [20]
inactive: all other assays above
